About 240 (1.5%) of roughly 16,000 compounds were called active. No stated cut-off is given here; in the data, active means activation above about 80%; inactive means the rest. This excerpt belongs to a sample that is enriched for actives.

The target in this experiment is Sphingosine 1-phosphate receptor 1 (Homo sapiens) (UniProt P21453). Description: activates the human S1P1 receptor (AID 1044). The note with it: S1P1 agonist cell-based reporter assay; at 4.5 µM; active compounds read high. Background: A reporter such as luciferase makes a cellular process visible.
Chain of Sphingosine 1-phosphate receptor 1 (Homo sapiens) (P21453 whole entry, looked up): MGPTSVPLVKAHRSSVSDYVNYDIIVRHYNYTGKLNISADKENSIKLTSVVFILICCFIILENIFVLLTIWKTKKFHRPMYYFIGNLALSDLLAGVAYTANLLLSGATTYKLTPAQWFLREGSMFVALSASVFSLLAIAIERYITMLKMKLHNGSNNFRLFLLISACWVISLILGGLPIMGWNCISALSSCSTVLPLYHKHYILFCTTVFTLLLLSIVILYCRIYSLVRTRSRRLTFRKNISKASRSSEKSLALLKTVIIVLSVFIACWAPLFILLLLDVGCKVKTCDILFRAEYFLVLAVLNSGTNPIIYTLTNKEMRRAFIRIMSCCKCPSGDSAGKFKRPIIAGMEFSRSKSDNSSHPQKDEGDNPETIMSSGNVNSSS
Regarding `CCOC(=O)C(NC(=O)Nc1ccccc1)(Nc1ccccc1OC)C(F)(F)F` (stereo not given), the activation was 5.29% (inactive). With `CCOC(=O)c1c(NS(=O)(=O)c2cccc3nsnc23)sc(C)c1C`, the activation is 117% (active). Consider `CCCCNC(=O)OCCSCCS(=O)(=O)c1ccc(Cl)cc1`, for which the activation was -12.4% (inactive). As for `Cc1nc(-c2ccc(NC(=O)COCC(=O)O)cc2)cs1`, the figure is -4.96% (inactive); as for `CC(C)c1ccc(NNS(=O)(=O)c2ccc(Cl)c(Cl)c2)cc1`, -3.29% (inactive); as for `CSC(=Nc1ccccc1C(F)(F)F)N1CCCC1`, 62.5% (inactive).

Take `O=C1/C(=C/c2ccc3c(c2)OCO3)CCC/C1=C\c1ccc2c(c1)OCO2`: the activation is 11.5% (inactive). As for `Cc1oc(-c2ccc(Cl)cc2)cc1C(=O)N1CCN(Cc2ccccc2)CC1`, the figure is -6.1% (inactive); as for `CCOC(=O)c1c(C)csc1NC(=O)CC(=O)C(F)(F)F`, 12.6% (inactive). As for `O=C(NCc1cc2ccccc2s1)C1CN(C(c2ccccc2)c2ccccc2)C1`, the figure is -7.79% (inactive); as for `NNC(=O)c1cc2ccccc2s1`, 8.06% (inactive); as for `CN1CCN(c2ccc(NC(=O)c3ccccc3)cc2)CC1`, 15.7% (inactive).

Take `N/C(=N\OC(=O)Nc1ccccc1)c1ccc(Oc2c(Cl)cncc2Cl)cc1`: the activation is 13.7% (inactive). As for `O=C(Nc1ccccc1)O/N=C1/CCCc2occc21`, the figure is -2.45% (inactive); as for `Cc1c(C(=O)Nc2ccccc2)sc2cc(C(C)(C)C)sc12`, 23.4% (inactive). On to `CC(=O)Nc1ccc(F)cc1F`, for which the activation was -19.4% (inactive). As for `OC(CN1CCN(c2ccc(C(F)(F)F)cn2)CC1)c1ccc2c(c1)OCCO2` (stereo not given), the figure is 4.19% (inactive); as for `Cc1onc(-c2ccccc2)c1CNS(=O)(=O)c1ccc2c(c1)OCCN2C`, -10.4% (inactive). As for `CCOC(=O)Cc1csc(NC(NC(=O)OCC)(C(F)(F)F)C(F)(F)F)n1`, the activation is -11.5% (inactive). Under `OC(CNCCNc1nccc(C(F)(F)F)n1)COc1ccc(Cl)c(Cl)c1` (stereo not given) stands 15.7% (inactive).

`COc1ccc(NC(=S)Nc2ccc(OC)cc2)cc1`: the activation is 2.11% (inactive).

For the compound `CCO/N=C\c1nn(S(C)(=O)=O)cc1Br`, the activation is -3.43% (inactive).

For `CCCCCCCCc1ccc(C(=O)O)cc1`, the activation was 19.6% (inactive). Under `COc1ccc(C2CC(c3cccs3)=Nc3ccccc3S2)c(Cl)c1OC` (stereo not given) stands 1.73% (inactive).

Turning to `COC(=O)c1ccc(S(=O)(=O)NNC(=O)c2cn3cc(C(F)(F)F)cc(Cl)c3n2)n1C`, the activation was -20.2% (inactive). Turning to `COc1cc(NC(=O)COc2cc(Cl)c(Cl)cc2Cl)cc(OC)c1OC`, the activation was 22.5% (inactive). Under `O=C(O)CC(CC(=O)Oc1ccccc1N1CCCCC1)c1ccccc1` (stereo not given) stands -2.68% (inactive). Under `O=C(Nc1ccc(F)cc1OC(F)(F)F)N1CCC(O)CC1` stands -2.84% (inactive); under `CCOC(=O)N/N=C(\C)c1cccc(NC(C)=O)c1`, 3.43% (inactive). Under `NS(=O)(=O)c1ccc(Oc2c(Cl)cccc2[N+](=O)[O-])cc1` stands -8.03% (inactive); under `COC(=O)CCN1CCc2cc(N=Nc3ccc(C(F)(F)F)cc3)ccc21`, 99.2% (active). Consider `Nc1[nH]c(=O)nc2nc[nH]c12`, for which the activation was -5.12% (inactive). As for `O=C(CNC(=O)c1ccccc1F)c1ccc(Br)cc1`, the figure is 84.7% (active). Consider `COc1ccc(-c2ccc(/C=N/NC(=O)CCc3ccc(O)cc3)s2)cc1`, for which the activation is 76.7% (inactive). Under `Cc1onc(-c2ccccc2)c1C(=O)Sc1ccc(C(F)(F)F)cn1` stands -5.64% (inactive).

Regarding `Cc1nc2cc3c(cc2s1)OCO3`, the activation is 2.86% (inactive). For the compound `COc1ccc(NC(NC(=O)c2ccc(OC)cc2)(C(F)(F)F)C(F)(F)F)cc1`, the activation was 4.17% (inactive).

Consider `CCOC(=O)C(NC(=O)c1ccco1)(Nc1cc(C)ccn1)C(F)(F)F` (stereo not given), for which the activation was -12.4% (inactive). As for `O=C(O)c1ccccc1Nc1ccccc1F`, the figure is 2.49% (inactive); as for `O=C1c2ccccc2O[C@@H](c2ccccc2)[C@@H]1NC1CCCCC1`, 75.6% (inactive). On to `O=C1COCC(=O)N1c1ccc2c(c1)OCO2`, for which the activation is -5.13% (inactive). Under `Cc1nc(-c2cccnc2)nc(N2CCCN(Cc3ccc(F)cc3)CC2)c1Cl` stands -19.4% (inactive). Consider `CCCS(=O)(=O)c1csc(C(=O)OC)c1N/N=C/c1cccs1`, for which the activation is -27.2% (inactive). Under `O=C1CSC(=S)N1c1ccc(N2CCCCCC2)c(N2C(=O)CSC2=S)c1` stands 0.84% (inactive); under `Cc1oc(-c2ccc(Cl)cc2)cc1C(=O)N1CCOCC1`, 6.2% (inactive). Under `O=c1oc2c3ccccc3c3oc(=O)sc3c2s1` stands 11% (inactive); under `CCCCCCNC(=O)NCCCCCC`, -9.06% (inactive); under `CC1(C)c2ccccc2-n2c1cc(O)c(-c1ccccc1)c2=O`, -11.7% (inactive). With `CC(=O)c1ccc(NC(=O)OC2CCSC2)cc1` (stereo not given), the activation is -3.04% (inactive).

Take `COCn1nnc2ccccc21`: the activation is 1.03% (inactive). As for `Cc1cc(C)n(/N=c2\sc(-c3ccccc3)cn2C2CC3C=CC2C3)c(=O)c1C#N` (stereo not given), the figure is -8.12% (inactive).

For the compound `CCOC(=O)O/N=C(\N)c1ccc(Cl)cc1`, the activation was 3.02% (inactive). As for `CN(NC(=O)c1ccc(Cl)s1)c1cnn(-c2cc(Cl)cc(Cl)c2)c(=O)c1Cl`, the figure is 7.36% (inactive); as for `COC(=O)C1=C(c2ccccc2)C(c2ccccc2)=C(C(=O)OC)C1=O`, 6.63% (inactive); as for `OC1(C#Cc2ccccc2)CCN(Cc2ccccc2)CC1`, -10.7% (inactive). For the compound `CCOc1ccc(NC(=S)N2CCC(c3ccccc3OC)CC2)cc1`, the activation was -5.17% (inactive).

`N#CC(C#N)=CNc1c(F)cccc1Cl`: the activation was 48.9% (inactive). Under `NNC(=O)COc1ccc(C2SCCS2)cc1` stands -2.77% (inactive); under `O=C(O)CSC(SCC(=O)O)c1ccc2c(c1)OCO2`, -4.07% (inactive); under `CC(C)(C)C(=O)Nc1c(Br)c(C2CC2)nn1-c1ccccc1`, 4.11% (inactive).

Consider `O=c1cc(-c2ccccc2)cc(-c2ccccc2)o1`, for which the activation is -7.4% (inactive). Under `COC(=O)c1ccsc1NC(C)=O` stands -7.53% (inactive); under `Cn1cc(Br)c(-c2ccc(NC(=O)Nc3ccc(Cl)cc3)cc2)n1`, 48.5% (inactive). Under `O=C(O)CC(CC(=O)O)c1ccc(C(F)(F)F)cc1` stands 0.91% (inactive). Under `CC1(C)CCc2cc(-c3ccnc(SCC(=O)c4ccccc4)n3)ccc2O1` stands -11.3% (inactive); under `O=C(NC1Cc2ccccc2C1)c1nnc(-c2ccccc2)o1`, 62.1% (inactive); under `CC1(C)C=Cc2cc(-c3noc(-c4ccccc4)n3)ccc2O1`, 96.3% (active).

Turning to `COc1ccc(OC)c(CNC(=O)Cc2cccs2)c1`, the activation was 2.66% (inactive).

On to `Fc1ccc(Oc2nc(Oc3ccc(F)cc3)nc(N3CCSCC3)n2)cc1`, for which the activation is -33.1% (inactive).

Take `NC(CC(=O)O)c1ccccc1` (stereo not given): the activation was 6.64% (inactive).

The record behind these values is PubChem BioAssay AID1044 (The Scripps Research Institute Molecular Screening Center, 2008).
